Experimental data as given in PubChem BioAssay (NCI).
The panel holds about 83,000 compounds, 20% with a hit somewhere; the sample as a whole holds those more often.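 Results are percent growth after 48 hours of single-concentration exposure. 100 means growth as in untreated cells, lower positive values show inhibition; negative values down to -100 show cell death.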 Values without a mark were called inactive. Active and inactive are the calls of the source. How the source made its calls: active means growth percent below 10; inactive means the rest.

What was measured:
Experiment in all cases: NCI-60 one-dose screen, 48 h (100 = growth as untreated, 0 = no growth, -100 = all killed)
NCI-H23 lung = settings: 10 µM unless noted
NCI-H226 lung = settings: 10 µM unless noted
NCI-H322M lung = settings: 10 µM unless noted
HOP-62 NSCLC = settings: 10 µM unless noted
HOP-92 NSCLC = settings: 10 µM unless noted
NCI-H522 lung = settings: 10 µM unless noted
A549/ATCC NSCLC = settings: 10 µM unless noted
786-0 renal = settings: 10 µM unless noted
COLO 205 colon = settings: 10 µM unless noted
DU-145 prostate = settings: 10 µM unless noted
K-562 leukemia = settings: 10 µM unless noted
MALME-3M melanoma = settings: 10 µM unless noted
MDA-MB-231 breast = settings: 10 µM unless noted
RXF 393 renal = settings: 10 µM unless noted
SF-268 CNS = settings: 10 µM unless noted
SF-295 CNS = settings: 10 µM unless noted
SF-539 CNS = settings: 10 µM unless noted
UACC-257 melanoma = settings: 10 µM
M14 melanoma = settings: 10 µM unless noted

**Q.** For `Cc1ccc(S(=O)(=O)N/N=C/c2cn(-c3ccc(F)cc3)nc2-c2ccc(S(C)(=O)=O)cc2)cc1`, which growth (NCI-H23 lung) is on record?
**A.** 104%

**Q.** What about the growth (NCI-H226 lung) of the same compound?
**A.** 102%

**Q.** What about the growth (NCI-H322M lung) of the same compound?
**A.** 106%

**Q.** And the growth (HOP-62 NSCLC)?
**A.** 101%

**Q.** What about the growth (HOP-92 NSCLC) of the same compound?
**A.** 89.7%

**Q.** What about the growth (NCI-H522 lung) of the same compound?
**A.** 95.3%

**Q.** What about the growth (A549/ATCC NSCLC) of the same compound?
**A.** 101%

**Q.** What about the growth (786-0 renal) of the same compound?
**A.** 100%

**Q.** And the growth (COLO 205 colon)?
**A.** 107%

**Q.** And the growth (DU-145 prostate)?
**A.** 114%

**Q.** What about the growth (K-562 leukemia) of the same compound?
**A.** 102%

**Q.** And the growth (MALME-3M melanoma)?
**A.** 71%

**Q.** What about the growth (MDA-MB-231 breast) of the same compound?
**A.** 104%

**Q.** And the growth (RXF 393 renal)?
**A.** 117%

**Q.** What about the growth (SF-268 CNS) of the same compound?
**A.** 104%

**Q.** And the growth (SF-295 CNS)?
**A.** 103%

**Q.** And the growth (SF-539 CNS)?
**A.** 97.7%

**Q.** What about the growth (UACC-257 melanoma) of the same compound?
**A.** 99.3%

**Q.** Which results are given for `C/C(=C(/C)C1CC1CCN(C(=O)c1ccc([N+](=O)[O-])cc1)S(=O)(=O)c1ccc(C)cc1)C1CCCCC1` (stereo not given)?
**A.** growth (NCI-H23 lung): 87.2%; growth (NCI-H226 lung): 90.8%; growth (NCI-H322M lung): 100%; growth (HOP-62 NSCLC): 109%; growth (HOP-92 NSCLC): -49% (active); growth (NCI-H522 lung): 83.8%; growth (A549/ATCC NSCLC): 97.8%; growth (786-0 renal): 96.2%; growth (COLO 205 colon): 112%; growth (DU-145 prostate): 96.6%; growth (K-562 leukemia): 74.7%; growth (MALME-3M melanoma): 98.3%; growth (MDA-MB-231 breast): 97.3%; growth (RXF 393 renal): 105%; growth (SF-268 CNS): 96.5%; growth (SF-295 CNS): 104%; growth (SF-539 CNS): 100%; growth (UACC-257 melanoma): 96.9%; growth (M14 melanoma): 97.7%

**Q.** With `COc1ccc(Cn2cc3c(c2-c2ccccc2)CCCc2cnoc2-3)cc1[N+](=O)[O-]` as the compound, how does the growth (NCI-H23 lung) read?
**A.** 74.8%

**Q.** And the growth (NCI-H226 lung)?
**A.** 66.6%

**Q.** What about the growth (NCI-H322M lung) of the same compound?
**A.** 96.2%

**Q.** What about the growth (HOP-62 NSCLC) of the same compound?
**A.** 68.6%

**Q.** What about the growth (HOP-92 NSCLC) of the same compound?
**A.** 62.7%

**Q.** And the growth (NCI-H522 lung)?
**A.** 58.2%

**Q.** And the growth (786-0 renal)?
**A.** 87.6%

**Q.** What about the growth (COLO 205 colon) of the same compound?
**A.** 46.8%

**Q.** What about the growth (DU-145 prostate) of the same compound?
**A.** 84.2%

**Q.** What about the growth (K-562 leukemia) of the same compound?
**A.** 17.8%

**Q.** And the growth (MALME-3M melanoma)?
**A.** 60.5%

**Q.** And the growth (MDA-MB-231 breast)?
**A.** 75.2%

**Q.** What about the growth (RXF 393 renal) of the same compound?
**A.** 49.6%

**Q.** And the growth (SF-268 CNS)?
**A.** 78.5%

**Q.** And the growth (SF-295 CNS)?
**A.** 69.5%

**Q.** And the growth (SF-539 CNS)?
**A.** 70.5%

**Q.** What about the growth (UACC-257 melanoma) of the same compound?
**A.** 75.3%

**Q.** What about the growth (M14 melanoma) of the same compound?
**A.** 51%

**Q.** Which growth (NCI-H23 lung) does the source give for `Cc1ccc(C2CC(c3ccc(Nc4nc(NCCO)nc(Nc5ccc(Cl)cc5)n4)cc3)=Nc3c(N)nc(N)nc3N2)cc1` (stereo not given) here?
**A.** -81.8% (active)

**Q.** What about the growth (NCI-H226 lung) of the same compound?
**A.** 49.7%

**Q.** What about the growth (NCI-H322M lung) of the same compound?
**A.** -89.8% (active)

**Q.** What about the growth (HOP-62 NSCLC) of the same compound?
**A.** -86.4% (active)

**Q.** What about the growth (HOP-92 NSCLC) of the same compound?
**A.** 53.4%

**Q.** What about the growth (NCI-H522 lung) of the same compound?
**A.** -69.4% (active)

**Q.** What about the growth (A549/ATCC NSCLC) of the same compound?
**A.** 57.9%

**Q.** And the growth (786-0 renal)?
**A.** -91.9% (active)

**Q.** And the growth (COLO 205 colon)?
**A.** 29.9%

**Q.** What about the growth (DU-145 prostate) of the same compound?
**A.** -90.7% (active)

**Q.** And the growth (K-562 leukemia)?
**A.** -53.5% (active)

**Q.** And the growth (MALME-3M melanoma)?
**A.** 95.6%

**Q.** What about the growth (MDA-MB-231 breast) of the same compound?
**A.** -74.3% (active)

**Q.** What about the growth (SF-268 CNS) of the same compound?
**A.** -46.7% (active)

**Q.** And the growth (SF-295 CNS)?
**A.** 28.9%

**Q.** What about the growth (SF-539 CNS) of the same compound?
**A.** -20.3% (active)

**Q.** And the growth (UACC-257 melanoma)?
**A.** 113%

**Q.** And the growth (M14 melanoma)?
**A.** 2.15% (active)

**Q.** For `COc1ccc(/C=C/C(=O)c2nnn(-c3ccc(Br)cc3)c2C)cc1OC`, which growth (NCI-H23 lung) is on record?
**A.** 59.9%

**Q.** What about the growth (NCI-H226 lung) of the same compound?
**A.** 70.7%

**Q.** What about the growth (NCI-H322M lung) of the same compound?
**A.** 95.3%

**Q.** What about the growth (HOP-62 NSCLC) of the same compound?
**A.** 88.1%

**Q.** And the growth (HOP-92 NSCLC)?
**A.** 81%

**Q.** What about the growth (NCI-H522 lung) of the same compound?
**A.** 67.7%

**Q.** And the growth (786-0 renal)?
**A.** 93.5%

**Q.** And the growth (COLO 205 colon)?
**A.** 90.4%

**Q.** What about the growth (DU-145 prostate) of the same compound?
**A.** 73.5%

**Q.** And the growth (K-562 leukemia)?
**A.** 19.2%

**Q.** What about the growth (MALME-3M melanoma) of the same compound?
**A.** 83%

**Q.** And the growth (MDA-MB-231 breast)?
**A.** 83.3%

**Q.** What about the growth (RXF 393 renal) of the same compound?
**A.** 80.3%

**Q.** What about the growth (SF-268 CNS) of the same compound?
**A.** 89.4%

**Q.** What about the growth (SF-295 CNS) of the same compound?
**A.** 80.2%

**Q.** And the growth (SF-539 CNS)?
**A.** 83.7%

**Q.** And the growth (UACC-257 melanoma)?
**A.** 85.3%

**Q.** `COC(=O)[C@@]1(C)CC[C@]2(C)CC[C@]3(C)C(=CC(=O)[C@@H]4[C@@]5(C)Cc6c(n(CC#CCN7CCN(C)CC7)c7ccccc67)C(C)(C)[C@@H]5CC[C@]43C)[C@@H]2C1` was tested. Which growth (NCI-H23 lung) did it give?
**A.** 84.7%

**Q.** And the growth (NCI-H226 lung)?
**A.** 98.5%

**Q.** What about the growth (NCI-H322M lung) of the same compound?
**A.** 91.5%

**Q.** What about the growth (HOP-62 NSCLC) of the same compound?
**A.** 113%

**Q.** And the growth (HOP-92 NSCLC)?
**A.** 83%

**Q.** And the growth (NCI-H522 lung)?
**A.** 100%

**Q.** What about the growth (786-0 renal) of the same compound?
**A.** 67.8%

**Q.** What about the growth (COLO 205 colon) of the same compound?
**A.** 94.2%

**Q.** What about the growth (DU-145 prostate) of the same compound?
**A.** 54.5%

**Q.** What about the growth (K-562 leukemia) of the same compound?
**A.** -5.29% (active)

**Q.** What about the growth (MALME-3M melanoma) of the same compound?
**A.** 115%

**Q.** And the growth (MDA-MB-231 breast)?
**A.** 67.2%

**Q.** What about the growth (SF-268 CNS) of the same compound?
**A.** 86.6%

**Q.** And the growth (SF-295 CNS)?
**A.** 85.9%

**Q.** What about the growth (SF-539 CNS) of the same compound?
**A.** 91.5%

**Q.** And the growth (UACC-257 melanoma)?
**A.** 106%

**Q.** And the growth (M14 melanoma)?
**A.** 90.6%

**Q.** Which growth (NCI-H23 lung) does the source give for `O=C(Nc1cccc(Cl)c1)Nc1nc2ccc(-c3cccc4ccccc34)cc2s1` here?
**A.** 24.6%

**Q.** What about the growth (NCI-H226 lung) of the same compound?
**A.** 57.5%

**Q.** What about the growth (NCI-H322M lung) of the same compound?
**A.** 71.1%

**Q.** And the growth (HOP-62 NSCLC)?
**A.** 61%

**Q.** And the growth (HOP-92 NSCLC)?
**A.** -2.69% (active)

**Q.** What about the growth (NCI-H522 lung) of the same compound?
**A.** 25.8%

**Q.** What about the growth (A549/ATCC NSCLC) of the same compound?
**A.** 36.9%

**Q.** And the growth (786-0 renal)?
**A.** 82.5%

**Q.** And the growth (COLO 205 colon)?
**A.** 49.7%

**Q.** And the growth (DU-145 prostate)?
**A.** 42.7%

**Q.** And the growth (K-562 leukemia)?
**A.** 17.9%

**Q.** And the growth (MALME-3M melanoma)?
**A.** 42.8%

**Q.** And the growth (MDA-MB-231 breast)?
**A.** 75.2%

**Q.** And the growth (RXF 393 renal)?
**A.** 84.4%

**Q.** What about the growth (SF-268 CNS) of the same compound?
**A.** 66.7%

**Q.** What about the growth (SF-295 CNS) of the same compound?
**A.** 63.4%

**Q.** And the growth (SF-539 CNS)?
**A.** 87%

**Q.** What about the growth (UACC-257 melanoma) of the same compound?
**A.** 50.6%

**Q.** And the growth (M14 melanoma)?
**A.** 68.7%

**Q.** Which results are given for `C[C@@H]1C[C@H]2C(=O)OCC(NC(=O)[C@H](Cc3cc(F)cc(F)c3)NC(=O)Nc3ccc(Cl)cc3F)C(=O)N3CCC[C@H]3C(=O)N3CCCC[C@H]3C(=O)N[C@@H](C)C(=O)N2C1` (stereo not given in full)?
**A.** growth (NCI-H23 lung): 37.9%; growth (NCI-H226 lung): -4.62% (active); growth (NCI-H322M lung): 48.3%; growth (HOP-62 NSCLC): 39.1%; growth (HOP-92 NSCLC): 9.65% (active); growth (NCI-H522 lung): 17.2%; growth (A549/ATCC NSCLC): 25.1%; growth (786-0 renal): 33.6%; growth (COLO 205 colon): -9.71% (active); growth (DU-145 prostate): 24.7%; growth (K-562 leukemia): 19.3%; growth (MALME-3M melanoma): 35.9%; growth (MDA-MB-231 breast): 27.3%; growth (RXF 393 renal): -12.6% (active); growth (SF-268 CNS): 29.8%; growth (SF-295 CNS): 8.11% (active); growth (SF-539 CNS): 32.1%; growth (UACC-257 melanoma): 17.2%; growth (M14 melanoma): 19%
